Values joined by “and” are separate entries in the source; they are usually repeats but may differ in a detail not shown here. Equal entries are not always repeated. Results filed as inconclusive are left out. Some structures have more than one record in an assay (separate samples or runs), and their calls can disagree. Active and inactive are the calls of the source. How the source made its calls, unless noted: active means hit-call score of the fitted dose curve at least 0.9, where 1 is the maximum; inconclusive means response in the unintended direction; inactive means score below 0.9.
Assays:
[1] = target: Estrogen receptor beta (Homo sapiens) (UniProt Q92731); test: OT_ER_ERbERb_1440: Odyssey Thera (OT) 24-hour HEK293T Protein-Complementation Assay for Estrogen Receptor-beta/-beta Homodimer (AID 2283380);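 further: scored as signal increase over DMSO baseline for both agonists and antagonists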
How it was run: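 HEK293T cells stably expressing ER beta LBD (aa 310-547) homodimer fragment-complementation reporter, dosed 24 h. Cells formaldehyde-fixed, Draq5-stained; gain in nuclear (agonist) or nuclear plus cytoplasmic (antagonist) fluorescence versus DMSO read by laser scanning cytometry.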

[2] = target: Estrogen receptor (Homo sapiens) (UniProt P03372); test: OT_ERa_GFPERaERE_0480: Odyssey Thera (OT) 8-hour HeLa Transcription Induction Assay for Estrogen Receptor (AID 2283381; active means hit-call score of the fitted dose curve at least 0.9, where 1 is the maximum; inactive means score below 0.9)
How it was run: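 Human cervical HeLa cells were treated for 8 hours, after which ERE-driven GFP induction was measured by fluorescence microscopy; increases over DMSO baseline defined activity.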

[3] = target: Estrogen receptor (Homo sapiens) (UniProt P03372); test: OT_ERa_GFPERaERE_0120: Odyssey Thera (OT) 2-hour HeLa Transcription Induction Assay for Estrogen Receptor (AID 2283382)
How it was run: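 Cells (human cervical HeLa) receive compound, incubate 2 hours, then are imaged for fluorescent reporter induction. Images are quantified by high content analysis, and activity is fitted as gain of signal against DMSO.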

[4] = target: Bile acid receptor (Homo sapiens) (UniProt Q96RI1); test: OT_FXR_FXRSRC1_0480: Odyssey Thera (OT) 8-hour HEK293T Protein-Complementation Assay for Farnesoid X receptor/SRC-1 Co-activator (AID 2283383)
How it was run: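 PCA, HEK293T, 8 h compound exposure; FXR–SRC-1 binding reconstitutes split reporter; fluorescence intensity; positive-direction fit vs DMSO.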

[5] = target: Retinoic acid receptor RXR-alpha (Homo sapiens) (UniProt P19793); test: OT_NURR1_NURR1RXRa_0480: Odyssey Thera (OT) 8-hour HEK293T Protein Complementation Assay for Nurr1/retinoid X receptor (RXR) (AID 2283385)
How it was run: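 Interaction of bait and prey reconstitutes a functional reporter, whose fluorescence was measured in HEK293T cells dosed with compound for 8 hours. Signal gain relative to DMSO defined the single endpoint.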

[6] = target: Peroxisome proliferator-activated receptor gamma (Homo sapiens) (UniProt P37231); test: OT_PPARg_PPARgSRC1_0480: Odyssey Thera (OT) 8-hour Protein-Complementation Assay for Peroxisome Proliferator-activated Receptor Gamma / SRC-1 Co-activator (AID 2283387);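 further: nuclear to cytoplasmic split Venus YFP fluorescence ratio reporting PPARg SRC-1 interaction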
How it was run: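 Read-out: 488 nm N/C fluorescence ratio from complemented Venus YFP fragments, ≥350 cells per image, gain-of-signal fitted against DMSO baseline. Fusions of PPARg/SRC-1 with IFP1/IFP2 expressed transiently in HEK293T; compounds applied 8 h.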

[7] = target: Bile acid receptor (Homo sapiens) (UniProt Q96RI1); test: OT_FXR_FXRSRC1_1440: Odyssey Thera (OT) 24-hour HEK293T Protein-Complementation Assay for Farnesoid X receptor/SRC-1 Co-activator (AID 2283384)
How it was run: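 Measures ligand-driven FXR–SRC-1 co-activator recruitment in HEK293T via fragment complementation, fluorescence intensity at 24 h. DMSO served as negative control and baseline for gain-of-signal fitting.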

[8] = target: Retinoic acid receptor RXR-alpha (Homo sapiens) (UniProt P19793); test: OT_NURR1_NURR1RXRa_1440: Odyssey Thera (OT) 24-hour HEK293T Protein Complementation Assay for Nurr1/retinoid X receptor (RXR) (AID 2283386)
How it was run: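 Steps: fragment-tagged Nurr1 and RXRα expressed in HEK293T; compounds added; after 24 h, complemented reporter quantified by fluorescence intensity; signal increase over DMSO fitted as the single endpoint.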

[9] = target: human Serotonin Transporter (SERT), SLC6A4 (gene 6532) (UniProt P31645); test: NVS_TR_hSERT: NovaScreen (NVS) Transporter Assay for human Serotonin Transporter (SERT) (AID 2283372)
How it was run: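 Human platelet membrane preparation; displacement of radioligand from serotonin transporter measured after 1 h by filtration and scintillation counting. Single 25 uM duplicate screen, then concentration series for actives, with DMSO as negative baseline.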

[10] = target: Peroxisome proliferator-activated receptor gamma (Homo sapiens) (UniProt P37231); test: NVS_NR_hPPARg: NovaScreen (NVS) Nuclear Receptor Binding Assay for human Peroxisome Proliferator-activated Receptor gamma (PPARg) (AID 2283370)
How it was run: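 FP read-out, 2 h post-dose, cell-free extracted receptor protein. Signal loss vs DMSO negative control = binding activity. Single-conc duplicate HTS at 25 uM; concentration-response follow-up for actives.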

[11] = target: Agonist Androgen Response Element (ARE), AR (gene 367) (UniProt P10275); test: OT_AR_ARELUC_AG_1440: Odyssey Thera (OT) 24-hour CHO-K1 Luciferase Assay for Agonist Androgen Response Element (ARE) (AID 2283379)
How it was run: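 Gain-of-signal reporter endpoint: cells (CHO-K1, hamster) are treated 24 h, luciferin/ATP reagent added, and luminescence compared with DMSO baseline.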

[12] = target: human Norepinephrine Transporter (NET), SLC6A2 (gene 6530) (UniProt P23975); test: NVS_TR_hNET: NovaScreen (NVS) Transporter Assay for human Norepinephrine Transporter (NET) (AID 2283377);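 further: cell-free membrane protein extracted from CHO cells expressing human NET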
How it was run: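 CHO cell extracts expressing the transporter; tritiated or iodinated tracer displaced competitively; filtration plus scintillation readout at 1 h. Single-point duplicates at 25 uM, concentration series for follow-up; activity = signal drop relative to DMSO.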

Measured: AC50

Bile acid receptor (Homo sapiens), sequence (Q96RI1 whole entry, looked up, the tested form may be a part): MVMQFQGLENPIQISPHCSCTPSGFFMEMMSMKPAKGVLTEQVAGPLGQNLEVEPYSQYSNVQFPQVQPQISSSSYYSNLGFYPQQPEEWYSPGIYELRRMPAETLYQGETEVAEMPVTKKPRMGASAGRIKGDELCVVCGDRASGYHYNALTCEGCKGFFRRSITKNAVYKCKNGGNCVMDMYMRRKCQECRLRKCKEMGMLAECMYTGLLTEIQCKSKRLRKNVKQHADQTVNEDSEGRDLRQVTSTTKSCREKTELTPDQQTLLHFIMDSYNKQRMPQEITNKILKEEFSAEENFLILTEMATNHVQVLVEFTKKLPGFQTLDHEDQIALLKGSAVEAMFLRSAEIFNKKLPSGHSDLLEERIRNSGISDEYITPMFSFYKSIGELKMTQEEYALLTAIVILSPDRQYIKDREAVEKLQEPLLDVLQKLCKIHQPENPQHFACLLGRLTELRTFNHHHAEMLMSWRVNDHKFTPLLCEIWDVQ
Estrogen receptor beta (Homo sapiens), sequence (Q92731 whole entry, looked up, the tested form may be a part): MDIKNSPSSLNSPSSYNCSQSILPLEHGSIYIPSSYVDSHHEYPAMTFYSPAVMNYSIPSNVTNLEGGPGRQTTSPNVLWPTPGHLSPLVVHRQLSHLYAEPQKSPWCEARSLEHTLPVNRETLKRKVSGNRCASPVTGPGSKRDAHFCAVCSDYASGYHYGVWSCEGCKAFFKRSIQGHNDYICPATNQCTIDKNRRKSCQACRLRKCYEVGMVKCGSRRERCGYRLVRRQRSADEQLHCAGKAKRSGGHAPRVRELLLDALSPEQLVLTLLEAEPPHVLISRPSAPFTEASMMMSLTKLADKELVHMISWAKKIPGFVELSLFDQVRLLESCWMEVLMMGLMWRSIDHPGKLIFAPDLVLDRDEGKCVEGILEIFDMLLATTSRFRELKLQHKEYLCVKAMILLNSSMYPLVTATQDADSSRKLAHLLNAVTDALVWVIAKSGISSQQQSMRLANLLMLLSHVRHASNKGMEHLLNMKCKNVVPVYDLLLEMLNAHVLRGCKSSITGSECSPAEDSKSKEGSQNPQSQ
Retinoic acid receptor RXR-alpha (Homo sapiens), sequence (P19793 whole entry, looked up, the tested form may be a part): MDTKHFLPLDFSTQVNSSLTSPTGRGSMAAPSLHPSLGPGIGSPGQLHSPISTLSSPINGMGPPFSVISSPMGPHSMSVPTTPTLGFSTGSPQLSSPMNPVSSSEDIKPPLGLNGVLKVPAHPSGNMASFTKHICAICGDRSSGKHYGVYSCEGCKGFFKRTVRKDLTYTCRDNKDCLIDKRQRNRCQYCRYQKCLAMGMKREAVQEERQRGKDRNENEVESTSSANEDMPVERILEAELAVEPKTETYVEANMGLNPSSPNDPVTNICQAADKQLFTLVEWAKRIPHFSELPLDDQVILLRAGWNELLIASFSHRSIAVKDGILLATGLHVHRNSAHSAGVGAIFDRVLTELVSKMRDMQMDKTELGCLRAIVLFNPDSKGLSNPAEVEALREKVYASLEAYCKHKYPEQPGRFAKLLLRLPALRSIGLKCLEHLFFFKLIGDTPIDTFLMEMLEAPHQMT
Estrogen receptor (Homo sapiens), sequence (P03372 whole entry, looked up): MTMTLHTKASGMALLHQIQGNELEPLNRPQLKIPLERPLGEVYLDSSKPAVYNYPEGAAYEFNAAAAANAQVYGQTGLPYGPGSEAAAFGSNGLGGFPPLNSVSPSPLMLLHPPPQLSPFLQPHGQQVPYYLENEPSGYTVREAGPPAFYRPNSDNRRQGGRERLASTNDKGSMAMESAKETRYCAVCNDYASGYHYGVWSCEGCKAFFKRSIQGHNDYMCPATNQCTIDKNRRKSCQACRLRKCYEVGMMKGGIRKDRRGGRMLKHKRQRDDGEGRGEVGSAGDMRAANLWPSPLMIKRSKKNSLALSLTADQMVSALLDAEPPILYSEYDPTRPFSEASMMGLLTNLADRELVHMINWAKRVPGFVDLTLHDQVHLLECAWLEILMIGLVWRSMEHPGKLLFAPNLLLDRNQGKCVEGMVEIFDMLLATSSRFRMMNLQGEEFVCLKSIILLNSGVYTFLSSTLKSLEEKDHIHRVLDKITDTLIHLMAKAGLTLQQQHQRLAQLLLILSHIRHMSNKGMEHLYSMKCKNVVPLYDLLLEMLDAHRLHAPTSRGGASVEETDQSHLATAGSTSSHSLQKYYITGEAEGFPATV
Agonist Androgen Response Element (ARE), AR (gene 367), sequence (P10275 whole entry, looked up): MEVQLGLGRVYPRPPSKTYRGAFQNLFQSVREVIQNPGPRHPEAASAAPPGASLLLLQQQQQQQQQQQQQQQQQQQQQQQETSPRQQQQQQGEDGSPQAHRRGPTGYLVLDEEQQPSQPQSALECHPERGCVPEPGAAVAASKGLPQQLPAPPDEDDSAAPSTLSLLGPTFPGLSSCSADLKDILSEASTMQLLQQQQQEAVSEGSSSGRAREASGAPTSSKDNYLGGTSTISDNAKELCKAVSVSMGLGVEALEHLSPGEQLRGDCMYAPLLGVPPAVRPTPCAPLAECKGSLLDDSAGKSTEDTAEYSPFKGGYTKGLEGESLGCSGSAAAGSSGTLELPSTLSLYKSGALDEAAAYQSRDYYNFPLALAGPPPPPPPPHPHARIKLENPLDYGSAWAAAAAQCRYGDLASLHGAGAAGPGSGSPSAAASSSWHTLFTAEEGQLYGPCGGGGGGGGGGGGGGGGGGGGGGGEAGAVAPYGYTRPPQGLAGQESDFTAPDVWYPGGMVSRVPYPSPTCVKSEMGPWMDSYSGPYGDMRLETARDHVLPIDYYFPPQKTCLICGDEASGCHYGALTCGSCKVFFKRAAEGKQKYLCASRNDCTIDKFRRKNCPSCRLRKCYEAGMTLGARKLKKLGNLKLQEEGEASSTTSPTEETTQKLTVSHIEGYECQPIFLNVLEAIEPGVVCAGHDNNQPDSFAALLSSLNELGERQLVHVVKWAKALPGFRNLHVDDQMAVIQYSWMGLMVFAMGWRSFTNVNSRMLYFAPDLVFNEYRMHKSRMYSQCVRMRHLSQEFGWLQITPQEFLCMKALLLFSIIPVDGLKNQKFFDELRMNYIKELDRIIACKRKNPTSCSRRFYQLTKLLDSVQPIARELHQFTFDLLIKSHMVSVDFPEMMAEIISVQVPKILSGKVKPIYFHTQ
Peroxisome proliferator-activated receptor gamma (Homo sapiens), sequence (P37231 whole entry, looked up, the tested form may be a part): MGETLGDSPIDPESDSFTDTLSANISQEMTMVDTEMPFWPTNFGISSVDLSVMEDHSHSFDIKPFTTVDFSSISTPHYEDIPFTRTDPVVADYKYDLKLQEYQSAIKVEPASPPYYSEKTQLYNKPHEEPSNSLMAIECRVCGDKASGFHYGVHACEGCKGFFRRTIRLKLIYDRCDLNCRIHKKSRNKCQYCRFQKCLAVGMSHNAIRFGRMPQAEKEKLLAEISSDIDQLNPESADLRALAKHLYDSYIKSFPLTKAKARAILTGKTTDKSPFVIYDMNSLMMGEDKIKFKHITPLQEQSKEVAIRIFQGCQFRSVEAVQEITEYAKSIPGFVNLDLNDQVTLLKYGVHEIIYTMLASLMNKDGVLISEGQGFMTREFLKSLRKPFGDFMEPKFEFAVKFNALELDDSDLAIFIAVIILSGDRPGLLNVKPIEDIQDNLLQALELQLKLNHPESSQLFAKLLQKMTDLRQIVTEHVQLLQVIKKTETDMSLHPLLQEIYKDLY
human Serotonin Transporter (SERT), SLC6A4 (gene 6532), sequence (P31645 whole entry, looked up): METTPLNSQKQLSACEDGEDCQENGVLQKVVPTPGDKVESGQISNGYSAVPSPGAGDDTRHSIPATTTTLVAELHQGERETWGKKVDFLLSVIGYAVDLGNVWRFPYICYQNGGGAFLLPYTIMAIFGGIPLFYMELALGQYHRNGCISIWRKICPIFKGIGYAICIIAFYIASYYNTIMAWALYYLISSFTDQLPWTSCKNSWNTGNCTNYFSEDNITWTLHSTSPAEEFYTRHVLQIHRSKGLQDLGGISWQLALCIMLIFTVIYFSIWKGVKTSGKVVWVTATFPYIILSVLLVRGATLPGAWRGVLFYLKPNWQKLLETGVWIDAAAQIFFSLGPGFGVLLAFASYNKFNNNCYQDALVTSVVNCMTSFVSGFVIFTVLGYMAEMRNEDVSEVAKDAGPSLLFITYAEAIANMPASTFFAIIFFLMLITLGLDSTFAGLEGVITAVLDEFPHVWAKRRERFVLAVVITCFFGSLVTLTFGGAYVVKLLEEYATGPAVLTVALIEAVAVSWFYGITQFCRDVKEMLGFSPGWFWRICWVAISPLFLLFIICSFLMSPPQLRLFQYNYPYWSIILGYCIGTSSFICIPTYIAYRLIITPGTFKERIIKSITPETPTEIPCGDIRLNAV
human Norepinephrine Transporter (NET), SLC6A2 (gene 6530), sequence (P23975 whole entry, looked up): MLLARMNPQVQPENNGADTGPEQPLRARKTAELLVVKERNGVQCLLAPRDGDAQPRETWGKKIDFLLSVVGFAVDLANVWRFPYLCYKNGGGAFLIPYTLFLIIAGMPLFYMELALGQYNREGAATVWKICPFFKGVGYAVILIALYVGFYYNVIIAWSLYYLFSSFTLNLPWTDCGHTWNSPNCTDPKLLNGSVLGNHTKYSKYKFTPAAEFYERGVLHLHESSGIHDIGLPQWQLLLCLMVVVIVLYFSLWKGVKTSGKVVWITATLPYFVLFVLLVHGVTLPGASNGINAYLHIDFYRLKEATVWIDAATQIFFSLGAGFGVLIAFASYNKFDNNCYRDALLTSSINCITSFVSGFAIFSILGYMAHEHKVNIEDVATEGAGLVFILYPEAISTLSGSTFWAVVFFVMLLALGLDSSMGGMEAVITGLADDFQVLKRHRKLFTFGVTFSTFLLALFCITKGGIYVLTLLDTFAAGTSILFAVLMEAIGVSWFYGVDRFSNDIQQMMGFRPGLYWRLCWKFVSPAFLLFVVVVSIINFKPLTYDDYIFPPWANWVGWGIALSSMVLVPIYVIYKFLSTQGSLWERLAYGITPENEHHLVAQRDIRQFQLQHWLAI

c1ccc2c(c1)Cc1ccccc1-2
inactive: [1] | [2] | [3] | [4] | [5] | [6]

C=C(C)C(=O)OCCC(F)(F)C(F)(F)C(F)(F)C(F)(F)C(F)(F)C(F)(F)F
inactive: [1] | [2] | [4] | [7] | [5] | [8] | [6]

CCCCOCCO
inactive: [2] | [3] | [4] | [7] | [5] | [6]

CCCCCCCCOC(=O)CCCCCCCCC(=O)OCCCCCCCC
inactive: [9] | [1] | [2] | [3] | [4] | [5] | [8] | [6]

CN(C)C=O
inactive: [10] | [1] | [2] | [4] | [7] | [5] | [6]

CC(O)C(=O)O (stereo not given)
inactive: [2] | [4] | [7]

CCCCCCC(=O)O
inactive: [1] | [3] | [4] | [7] | [5] | [8]

CCCCCCCCCCCCN1CCCC1=O
inactive: [1] | [2] | [6]
active: [4] 11.6 µM | [7] 11.2 µM | [5] 12.4 µM

CC(C)(C)c1cccc(C(C)(C)C)c1O
active: [4] 78.7 µM | [5] 79.8 µM
inactive: [2] | [3] | [5] | [8] | [6]

Oc1cccc(O)c1
inactive: [3] | [4] | [7] | [5] | [8] | [6]
active: [1] 18 µM | [2] 52.9 µM

CCc1nn(C2CCCCC2)c2cc(C3(C#N)CCC(C(=O)O)CC3)ccc12 (stereo not given)
inactive: [10] | [1] | [2] | [5] | [6]
active: [4] 23.6 µM | [7] 41.3 µM | [5] 76.9 µM

Cc1cc(CCN2CCN(c3nsc4ccccc34)CC2)cc2c1NC(=O)CC2(C)C
inactive: [10] | [11] | [1] | [7] | [6]
active: [2] 16.1 µM

CC(=O)CC(C)(C)O
inactive: [11] | [1] | [2] | [3] | [4] | [7] | [6]

COC(=O)CCCCC(=O)OC
inactive: [2] | [7] | [5] | [6]

COc1ccc([N+](=O)[O-])cc1N
inactive: [1] | [2] | [4] | [7] | [5] | [6]

CCCCC(CC)COC(=O)CCCCC(=O)OCC(CC)CCCC (stereo not given)
inactive: [1] | [2] | [4] | [7] | [5] | [6]

CC1=C(/C=C/C(C)=C/C=C/C(C)=C/C(=O)O)C(C)(C)CCC1
inactive: [10] | [2] | [6]

COCC(C)O (stereo not given)
inactive: [2] | [3] | [6]

CC(C)(C)CC(C)(C)c1ccc(O)c(-n2nc3ccccc3n2)c1
inactive: [1] | [2] | [6]
active: [4] 35.7 µM | [7] 34.5 µM | [5] 75.6 µM and 79 µM | [8] 30 µM and 84.7 µM

OC1CCCCC1
inactive: [2] | [8] | [6]

OCCC(F)(F)C(F)(F)C(F)(F)C(F)(F)C(F)(F)C(F)(F)F
inactive: [1] | [2] | [4] | [7] | [5] | [6]

CCCCCCCCCCCCCCCS(=O)(=O)Oc1ccccc1
inactive: [1] | [2] | [3] | [4] | [7] | [6]

O=[N+]([O-])c1ccc(O)cc1
inactive: [10] | [12] | [2] | [5] | [6]

OCCC(F)(F)C(F)(F)C(F)(F)C(F)(F)C(F)(F)C(F)(F)C(F)(F)C(F)(F)F
inactive: [1] | [2] | [5] | [8]
active: [11] 21.8 µM

O=C(OCCOCCOC(=O)c1ccccc1)c1ccccc1
inactive: [2] | [3] | [4] | [7] | [5] | [6]

N#C[C@@H]1CC(F)(F)CN1C(=O)CNC1CC2CCC(C1)N2c1ncccn1 (stereo not given in full)
inactive: [11] | [1] | [2] | [7] | [5] | [8] | [6]

Cc1ccc(S(=O)(=O)O)c(C)c1
active: [2] 24 µM
inactive: [2] | [6]

CCCCCCCCC(=O)O
inactive: [1] | [2] | [5]

CCCCC(CC)COC(=O)CCCCC(=O)OCc1ccccc1 (stereo not given)
inactive: [10] | [1] | [2] | [7] | [5] | [8] | [6]

CC(C)(C)c1cc(C(C)(C)C)c(O)c(C(C)(C)C)c1
inactive: [10] | [2] | [6]
active: [1] 66.3 µM | [4] 81.1 µM | [7] 92.6 µM | [5] 84.3 µM and 77.2 µM

CCOC(=O)CC(O)(CC(=O)OCC)C(=O)OCC
inactive: [10] | [1] | [2] | [6]

CN1CCC[C@H]1c1cccnc1
inactive: [10] | [1] | [2] | [6]

From PubChem BioAssay (EPA / NIEHS)
